Test results: PubChem BioAssay (EPA / NIEHS)
Active and inactive are the calls of the source. How the source made its calls: active means hit-call score of the fitted dose curve at least 0.9, where 1 is the maximum; inactive means score below 0.9.

Assays:
[1] = ATG_CRE_CIS: Attagene CIS-FACTORIAL HepG2 Assay for human cAMP Responsive Element (CRE) binding protein 3 (AID 2282926); details: HepG2 CRE cis-reporter, Attagene multiplexed mRNA; actives raise or lower the signal
In short: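 We dosed HepG2 cells bearing multiple cis-promoter reporter units for 24 h and measured reporter mRNA by RT-PCR with capillary electrophoresis detection. Bidirectional concentration-response fitting used DMSO as negative control.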

[2] = molecular target: CCAAT/enhancer-binding protein beta (Homo sapiens) (UniProt P17676); experiment: ATG_C_EBP_CIS: Attagene CIS-FACTORIAL HepG2 Assay for human CCAAT/Enhancer Binding Protein (C/EBP) beta (AID 2282927); details: HepG2 Attagene cis-factorial transcription factor reporter; actives raise or lower the signal
CCAAT/enhancer-binding protein beta (Homo sapiens), sequence (P17676 whole entry, looked up, the tested form may be a part): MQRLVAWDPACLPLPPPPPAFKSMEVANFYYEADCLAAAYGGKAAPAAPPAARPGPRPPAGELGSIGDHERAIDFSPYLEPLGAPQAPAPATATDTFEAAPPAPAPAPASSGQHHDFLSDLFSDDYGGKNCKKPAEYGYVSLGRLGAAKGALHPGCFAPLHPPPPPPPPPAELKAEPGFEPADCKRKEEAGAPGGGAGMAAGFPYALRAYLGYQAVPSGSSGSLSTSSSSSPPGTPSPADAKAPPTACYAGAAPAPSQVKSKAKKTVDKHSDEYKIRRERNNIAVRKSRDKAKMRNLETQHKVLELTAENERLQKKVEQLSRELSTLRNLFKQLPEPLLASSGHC
In short: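 Endogenous C/EBPb-driven reporter transcripts measured in transfected human HepG2 cells at 24 h via RT-PCR and capillary electrophoresis of labelled fragments. Activity fitted in both directions relative to DMSO baseline.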

[3] = ATG_CMV_CIS: Attagene CIS-FACTORIAL HepG2 Assay for human CMV (Internal Marker) (AID 2282928); details: HepG2 CMV promoter reporter, transcription factor profiling; actives raise or lower the signal;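 further: endpoint acts as a background internal control marker rather than a target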
In short: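 After transient transfection of HepG2 with reporter transcription units driven by cis-regulatory promoters, cells receive test chemical for 24 h. Labeled reporter amplicons, digested with HpaI, are sized and quantified by capillary electrophoresis against DMSO.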

[4] = ATG_DR4_LXR_CIS: Attagene CIS-FACTORIAL HepG2 Assay for human Liver X Receptor (LXR), DR4 submotif (AID 2282929); details: HepG2 Attagene DR4 cis-reporter, mRNA transcription; actives raise or lower the signal
In short: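 HepG2 cells transiently transfected with cis-promoter-driven multiplexed reporter units (DR4 element) were dosed for 24 h. Reporter mRNA was quantified by RT-PCR, fluorescent primer extension, HpaI digestion and capillary electrophoresis; bidirectional fitting versus DMSO baseline.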

[5] = molecular target: Aryl hydrocarbon receptor (Homo sapiens) (UniProt P35869); experiment: ATG_Ahr_CIS: Attagene CIS-FACTORIAL HepG2 Assay for human Aryl Hydrocarbon Receptor (Ahr) (AID 2282930); details: HepG2 AhR cis-factorial reporter transcription; actives raise or lower the signal
Aryl hydrocarbon receptor (Homo sapiens), sequence (P35869 whole entry, looked up): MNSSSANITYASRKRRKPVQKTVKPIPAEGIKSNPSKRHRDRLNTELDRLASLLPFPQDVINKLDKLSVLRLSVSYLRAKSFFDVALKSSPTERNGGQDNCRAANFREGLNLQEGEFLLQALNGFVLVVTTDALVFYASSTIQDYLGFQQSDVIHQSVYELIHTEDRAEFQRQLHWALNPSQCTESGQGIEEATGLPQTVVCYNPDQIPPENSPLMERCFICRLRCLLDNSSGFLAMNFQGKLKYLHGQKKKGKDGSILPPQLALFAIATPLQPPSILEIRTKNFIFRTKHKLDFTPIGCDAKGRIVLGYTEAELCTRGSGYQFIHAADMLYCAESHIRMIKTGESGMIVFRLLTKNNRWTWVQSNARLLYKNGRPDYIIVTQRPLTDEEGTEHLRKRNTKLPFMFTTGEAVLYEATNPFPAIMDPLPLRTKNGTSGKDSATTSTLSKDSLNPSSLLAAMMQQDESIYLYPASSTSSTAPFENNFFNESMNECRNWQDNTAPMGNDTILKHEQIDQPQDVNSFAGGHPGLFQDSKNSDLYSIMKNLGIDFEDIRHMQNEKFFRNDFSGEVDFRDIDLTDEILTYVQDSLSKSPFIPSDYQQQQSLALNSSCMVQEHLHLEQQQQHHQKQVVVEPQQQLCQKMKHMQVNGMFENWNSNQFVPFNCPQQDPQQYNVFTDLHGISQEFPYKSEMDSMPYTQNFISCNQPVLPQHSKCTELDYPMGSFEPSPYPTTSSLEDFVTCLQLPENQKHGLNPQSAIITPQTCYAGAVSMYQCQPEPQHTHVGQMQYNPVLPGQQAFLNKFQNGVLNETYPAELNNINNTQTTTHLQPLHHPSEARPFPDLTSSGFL
In short: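 Reporter mRNA levels, quantified by RT-PCR and fluorescent capillary electrophoresis, reflect endogenous AhR transcriptional activity in HepG2 cells carrying transfected cis-promoter reporter constructs. Readout at 24 h post-dose; gain or loss fitted against DMSO baseline.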

[6] = ATG_AP_1_CIS: Attagene CIS-FACTORIAL HepG2 Assay for human Activator Protein 1 (AP-1) (AID 2282931); details: HepG2 Attagene cis-factorial AP-1 reporter mRNA; actives raise or lower the signal
In short: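 HepG2 cells transiently transfected with cis-element-driven multiplex reporter units; 24 h compound exposure. Reporter mRNA quantified by RT-PCR, FAM-labelled fragments resolved by capillary electrophoresis; bidirectional fit versus DMSO baseline.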

[7] = ATG_AP_2_CIS: Attagene CIS-FACTORIAL HepG2 Assay for human Activator Protein 2 (AP-2) (AID 2282932); details: HepG2 AP-2 cis-reporter, Attagene transcription factor profiling; actives raise or lower the signal
In short: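 HepG2, transient MRTU transfection, cis-regulated reporters; 24 h compound exposure; RNA isolated, RT-PCR, 6-FAM labelling, HpaI digest, CE fluorescence. DMSO = negative control/baseline, bidirectional fit.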

[8] = ATG_BRE_CIS: Attagene CIS-FACTORIAL HepG2 Assay for human Bone Morphogenetic Protein (BMP) Response Element (BRE) (AID 2282933); details: HepG2 BMP response element reporter, Attagene transcription factor profiling; actives raise or lower the signal
In short: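 Endogenous transcription factor activity read in transiently transfected HepG2 cells after 24 h chemical exposure. Bidirectional curve fitting against DMSO; readout is reporter transcript level by RT-PCR with capillary electrophoresis of labelled products.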

[9] = molecular target: Retinoic acid receptor alpha (Homo sapiens) (UniProt P10276); experiment: ATG_DR5_RAR_CIS: Attagene CIS-FACTORIAL HepG2 Assay for human Retinoic Acid Receptor Alpha (RARE), DR5 submotif (AID 2282934); details: HepG2 Attagene cis-factorial RARE DR5 reporter, mRNA; actives raise or lower the signal;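 on AC50: reporter responds to endogenous RAR alpha beta and gamma in HepG2 not RARA alone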
Retinoic acid receptor alpha (Homo sapiens), sequence (P10276 whole entry, looked up): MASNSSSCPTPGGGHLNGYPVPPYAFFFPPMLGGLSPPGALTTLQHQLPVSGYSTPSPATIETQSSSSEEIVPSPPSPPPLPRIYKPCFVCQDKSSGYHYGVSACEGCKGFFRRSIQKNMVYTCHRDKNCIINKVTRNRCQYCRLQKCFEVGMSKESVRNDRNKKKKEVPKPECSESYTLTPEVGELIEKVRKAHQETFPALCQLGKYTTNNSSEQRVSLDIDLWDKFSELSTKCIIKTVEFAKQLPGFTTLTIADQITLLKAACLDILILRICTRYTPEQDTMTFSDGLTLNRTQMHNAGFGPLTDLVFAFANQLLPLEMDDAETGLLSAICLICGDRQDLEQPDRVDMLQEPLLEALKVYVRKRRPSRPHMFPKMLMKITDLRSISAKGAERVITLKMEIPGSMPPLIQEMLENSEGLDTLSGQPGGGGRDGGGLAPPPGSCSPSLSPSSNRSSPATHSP
In short: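 Reporter transcripts from a DR5-regulated unit, measured via RT-PCR plus capillary electrophoresis, reflect endogenous RAR activity in transiently transfected human HepG2 liver cells. Exposure lasted 24 h; gain or loss of signal scored against DMSO.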

[10] = molecular target: Transcription factor E2F1 (Homo sapiens) (UniProt Q01094); experiment: ATG_E2F_CIS: Attagene CIS-FACTORIAL HepG2 Assay for human E2F Transcription Factor 1 (AID 2282935); details: HepG2 Attagene cis-reporter, E2F reporter RNA transcripts; actives raise or lower the signal
Transcription factor E2F1 (Homo sapiens), sequence (Q01094 whole entry, looked up): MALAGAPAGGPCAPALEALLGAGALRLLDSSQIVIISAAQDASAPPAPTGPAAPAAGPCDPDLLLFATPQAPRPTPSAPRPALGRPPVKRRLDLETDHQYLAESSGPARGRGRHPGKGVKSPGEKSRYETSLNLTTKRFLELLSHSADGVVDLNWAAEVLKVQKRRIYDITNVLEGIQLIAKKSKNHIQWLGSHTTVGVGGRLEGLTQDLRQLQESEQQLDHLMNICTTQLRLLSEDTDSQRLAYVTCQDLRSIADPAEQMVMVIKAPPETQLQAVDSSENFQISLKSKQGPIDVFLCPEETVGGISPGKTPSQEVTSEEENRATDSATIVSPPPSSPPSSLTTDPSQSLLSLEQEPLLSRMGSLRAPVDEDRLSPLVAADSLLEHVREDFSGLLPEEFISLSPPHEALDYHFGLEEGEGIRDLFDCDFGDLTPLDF
In short: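 Cis-element reporter mRNA induction in transiently transfected HepG2, 24 h exposure. Activity fitted in both directions relative to DMSO negative control.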

Measured: AC50

O=C1CCCCCN1SSN1CCCCCC1=O
active: [1] 147 µM
inactive: all other assays above

CCCCCCC(O)CO (stereo not drawn)
inactive: all assays above

CC(C)C(=O)C(C)C
active: [1] 36.9 µM | [6] 66.5 µM
not listed: [9]
inactive: all other assays above

Cc1cccc(C(=O)O)c1
not listed: [9]
inactive: all other assays above

Cc1ccc(OC(=O)CC(C)C)cc1
inactive: all assays above

CC1(C)[C@H]2CC[C@]1(C)C(=O)C2
inactive: all assays above

C=C1C2CCC(C2)C1(C)C (stereo not drawn)
inactive: all assays above

O=C(Nc1cccc(C(F)(F)F)c1)c1cc(Br)cc(Br)c1O
active: [1] 100 µM | [3] 160 µM | [4] 38.3 µM | [7] 5.76 µM | [8] 1.08 µM
inactive: [2] | [6] | [9] | [10]

Cc1c(C)c([N+](=O)[O-])c(C(C)(C)C)c([N+](=O)[O-])c1C
active: [9] 5.92 µM
not listed: [5]
inactive: all other assays above

CC1(C)O[C@@H]2C[C@H]3[C@@H]4C[C@H](F)C5=CC(=O)CC[C@]5(C)[C@H]4[C@@H](O)C[C@]3(C)[C@]2(C(=O)CO)O1
not listed: [9]
inactive: all other assays above

O=P(O)(O)Oc1ccccc1
not listed: [5]
inactive: all other assays above

CC(C)c1ccc2cc(C(C)C)ccc2c1
active: [1] 62 µM | [2] 64.6 µM | [3] 45.5 µM | [6] 55.8 µM | [9] 67 µM
inactive: [4] | [7] | [8] | [10]

Cc1cc(C)c(C)cc1C
not listed: [9]
inactive: all other assays above

O=C1Nc2ccccc2C1(c1ccc(O)cc1)c1ccc(O)cc1
inactive: [2] | [8] | [9] | [10]
active: [1] 23.9 µM | [3] 136 µM | [4] 36.7 µM | [6] 162 µM | [7] 44.8 µM

Cc1ccc2c(c1)C(=O)c1ccccc1C2=O
active: [3] 21.5 µM
not listed: [5]
inactive: all other assays above

CC(=O)OCc1ccco1
not listed: [9]
inactive: all other assays above

CC/C=C\C/C=C\C/C=C\CCCCCCCC(=O)O
active: [1] 173 µM | [4] 153 µM | [6] 161 µM
not listed: [5]
inactive: all other assays above

O=C(O)c1cc(Cl)cc([N+](=O)[O-])c1Cl
not listed: [9]
inactive: all other assays above

C=CC(C)(CCC=C(C)C)OC(=O)CC(C)C (stereo not drawn)
active: [3] 75.3 µM | [4] 133 µM | [6] 119 µM
not listed: [5]
inactive: all other assays above

O=C(c1ccc(O)cc1)c1ccc(O)cc1O
active: [3] 68.7 µM | [8] 100 µM
not listed: [5]
inactive: all other assays above

C=CC(C)(CCC=C(C)C)OC(=O)C(C)C (stereo not drawn)
active: [3] 141 µM | [6] 146 µM
not listed: [5]
inactive: all other assays above

C=CC(=O)OCCOC(=O)C=C
active: [3] 27.2 µM | [4] 27.4 µM | [6] 126 µM | [7] 27.2 µM
not listed: [5]
inactive: all other assays above

c1ccc2c(c1)ccc1ncccc12
active: [3] 19.2 µM | [5] 7.77 µM | [7] 178 µM | [8] 76.4 µM
not listed: [9]
inactive: all other assays above

CCCOC(=O)CCCCC(=O)OCCC
not listed: [5]
inactive: all other assays above

CCCCCCOC(=O)C(C)CC (stereo not drawn)
not listed: [5]
inactive: all other assays above

O=C(Nc1ccccc1SSc1ccccc1NC(=O)c1ccccc1)c1ccccc1
active: [6] 62.4 µM
not listed: [5] | [9]
inactive: all other assays above
